Active and inactive are the calls of the source. The rule behind the calls is not given here.
Molecular target: Protein kinase 7 (PK7), Plasmodium falciparum 3D7 (PF3D7_0213400) (UniProt Q7YTF7)
Experiment: inhibition of Plasmodium PK7 catalytic activity – biochemical, TCAMS antimalarial set, Kinase-Glo luminescence (AID 1159587)
Details: recombinant PfPK7, Kinase-Glo ATP depletion luminescence

Protein kinase 7 (PK7), Plasmodium falciparum 3D7 (PF3D7_0213400), sequence (Q7YTF7 1-343): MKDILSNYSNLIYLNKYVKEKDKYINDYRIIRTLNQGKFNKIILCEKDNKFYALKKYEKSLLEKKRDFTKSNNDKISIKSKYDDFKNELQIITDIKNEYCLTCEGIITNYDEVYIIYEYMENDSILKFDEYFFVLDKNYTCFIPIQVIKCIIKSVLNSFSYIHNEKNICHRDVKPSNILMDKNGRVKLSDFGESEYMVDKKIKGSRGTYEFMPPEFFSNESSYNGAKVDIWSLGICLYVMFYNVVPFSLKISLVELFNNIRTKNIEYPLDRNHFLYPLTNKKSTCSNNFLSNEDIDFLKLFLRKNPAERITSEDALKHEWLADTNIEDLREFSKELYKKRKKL

outcome, inactive:
CS(=O)(=O)c1ccc(CCNCc2ccc(-c3ccc(CN(C(=O)C4CCCC4)C4CCN(Cc5ccccc5)CC4)cc3)nc2)cc1
CCN(CC)CCNC(=O)c1ccc(NC(=O)c2cc3c(C)nn(-c4ccc(Cl)cc4)c3s2)cc1
O=C1COC2(CN1CC1CCN(Cc3ccc(O)c(Cl)c3)C1)c1ccccc1-c1ccccc12 (stereo not given)
CCOC(=O)c1cn(CC)c2cc(O[C@H]3CCN(C(=O)OC(C)(C)C)C3)ccc2c1=O
O=C(c1ccc(OCCn2ccnc2)cc1)N1CCC(c2ccc(Br)cc2)C1 (stereo not given)
Cn1nccc1C(=O)NCCNCc1ccc(-c2ccc(-c3nc4ccccc4[nH]3)s2)cc1
CN1CCN(CCCN(Cc2cccc(-c3ccc(CNCc4ccc5c(c4)OCO5)cc3)c2)C(=O)Nc2ccccc2)CC1
Cc1cccc(S(=O)(=O)Nc2cccc(CCN3CCC(N4CCCCC4)CC3)c2)c1
COc1cccc(-c2nn(C)c3sc(C(=O)NCCN(C)Cc4ccccc4)cc23)c1
Cc1cnc(CS(=O)c2nc3ccc(C(F)(F)F)cc3[nH]2)cc1OCc1ccccc1 (stereo not given)
Cc1cccc(CNc2nc(C)cc(N[C@@H](Cc3ccccc3)C(=O)NCCc3ccccc3)n2)c1
CCc1ccc(CNCC(CCNc2cc(=O)c3ccccc3[nH]2)NCc2cc(Br)cc(Br)c2)o1 (stereo not given)
Cc1ccc(Cc2cnc(NCCSCc3ccc(CN(C)C)s3)[nH]c2=O)cn1
CCCCCCOc1ccccc1C(=O)NCCOc1ccc(Cl)cc1
Cc1cccc(Cn2c(C(N)=O)nn(-c3ccc([N+](=O)[O-])cc3C#N)c2=S)c1
